HTR5A ag: HTR5A agonists in luminescence cell assay, primary screen, counter-screen for OPRM1-OPRD1 heterodimer agonist project, full-deck HTS; cell-based; activation, % at 9.3 µM; hit rate 0.61% among 340,000; AID 504692, 2011; in the data active = activation mostly above about 9.5%, no sharp cut-off; inactive = mostly below about 7.6%
Target sequence (P47898 whole entry, looked up): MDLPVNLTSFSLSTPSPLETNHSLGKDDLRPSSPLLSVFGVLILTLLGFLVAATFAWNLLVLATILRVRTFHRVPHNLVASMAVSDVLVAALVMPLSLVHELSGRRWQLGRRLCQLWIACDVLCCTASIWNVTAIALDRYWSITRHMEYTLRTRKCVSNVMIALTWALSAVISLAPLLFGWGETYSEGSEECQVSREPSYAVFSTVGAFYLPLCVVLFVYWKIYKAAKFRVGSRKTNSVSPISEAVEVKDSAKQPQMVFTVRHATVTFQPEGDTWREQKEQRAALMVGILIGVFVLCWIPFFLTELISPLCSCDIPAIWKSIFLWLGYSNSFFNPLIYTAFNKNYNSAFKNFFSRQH
PolyA inh: polyadenylation inhibitors in yeast reporter cells, primary screen, luminescence, S. cerevisiae; AID 1875, 2009; hit rate 0.02% among 300,000; S. cerevisiae SKY197-pL101 polyadenylation reporter, beta-gal luminescence; efflux-impaired pdr1/pdr3 knockout yeast; score 100 = 6 SD above DMSO; activity score, % at 12 µM;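 active = lowest replicate activity score at least 50, where 100 means six control SD above control mean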;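 note: yeast exposed to compound for 9 h at 30 °C; higher score means more reporter readthrough which indicates perturbed polyadenylation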
OPRM1-OPRD1 inv: inverse agonists of MOR-DOR heterodimerization, primary screen, cell-based, luminescence; Mu-type opioid receptor (Homo sapiens) + Delta-type opioid receptor (Homo sapiens), …; cell-based MOR-DOR heterodimer luminescence, inverse agonism; inhibition, % at 9.3 µM; hit rate 0.21% among 340,000; AID 504357, 2011; in the data active = inhibition above about 22%, passing the limit was not always enough
MOR-DOR ag-1: agonists of OPRM1-OPRD1 heterodimerization, primary screen, cell-based, luminescence; Mu-type opioid receptor (Homo sapiens) + Delta-type opioid receptor (Homo sapiens), …; cells; activation, % at 9.3 µM; hit rate 0.3% among 340,000
HTR5A inv ctr: HTR5A inverse agonists in luminescence cell assay, primary screen, counter-screen for OPRM1-OPRD1 heterodimer inverse agonist project, full-deck HTS; 5-hydroxytryptamine receptor 5A (Homo sapiens), P47898; HTR5A cell line, inverse agonism; inhibition, % at 9.3 µM; hit rate 0.083% among 340,000; AID 504634, 2011; in the data active = inhibition mostly above about 23%, no sharp cut-off; inactive = mostly below about 18%
NALP1 yeast inh: NALP1 inflammasome inhibitors in reconstituted yeast, colorimetric, S. cerevisiae, triplicate retest. S. cerevisiae NALP1/ASC/caspase-1 growth, X-gal OD620, 72 h. inhibition, % at 10 µM. hit rate 0.61% among 280,000; in the data active = inhibition mostly above about 24%, no sharp cut-off; inactive = mostly below about 32%
MOR-DOR ag-2: OPRM1-OPRD1 heterodimerization promoters, counter-screen for HTR5A agonist project, cell-based, luminescence; shares compounds with HTR5A ag; hit rate 13% among 800; activation, % at 9.3 µM; U2OS counter-screen cells, complementation luminescence, 3 h
HTR5A ag conf: HTR5A agonists, retest of hits, confirmation, cell-based, luminescence. HTR5A agonist cell assay. activation, % at 9.3 µM. hit rate 17% among 800. AID 504915, 2011. shares compounds with HTR5A ag; in the data active = activation above about 17%
Each line names hits and unclear results; the compound was inactive in the other large screens (follow-up assays come after a bar, where shown). Shown are actives, neighbours in structure and some others; about 1.6% of the full set was active somewhere. Cut-off read from the data, not from the text of the source, unless noted: active = activation above about 18%; inactive = the rest.

CCc1c(C)nc(N)nc1N1N=C1SC(C(C)=O)C(C)=O	none
NCCc1c[nH]c2ccc(C(N)=O)cc12	HTR5A ag 96 (no result: PolyA inh, NALP1 yeast inh) | MOR-DOR ag-2 inactive | HTR5A ag conf 83
COc1ccc(C)cc1NC1=NCCCS1	none
C=CCn1c(O)c(C(CC)=NCCc2c[nH]c3ccccc23)c(=O)[nH]c1=O	HTR5A ag 31 | MOR-DOR ag-2 inactive | HTR5A ag conf inactive
CCCC(=O)NC(Oc1ccc(C(C)=O)cc1)C(Cl)(Cl)Cl (stereo not drawn)	none
COc1ccc2[nH]cc(CCN(C)C)c2c1	none (no result: HTR5A ag, HTR5A inv ctr)
CN1CCC(c2c[nH]c3ccccc23)C1 (stereo not drawn)	HTR5A ag 29 | MOR-DOR ag-2 23 | HTR5A ag conf inactive
COc1cc(CNCCc2c[nH]c3ccccc23)cc(OC)c1	HTR5A ag 15 | MOR-DOR ag-2 369 | HTR5A ag conf inactive
Cc1cccc(CCNCc2cc3cc(C)cc(C)c3[nH]c2=O)c1	none
CC(c1ccccc1)[n+]1ccccc1 (stereo not drawn)	none (no result: NALP1 yeast inh)
COc1ccc2c(CCN)c[nH]c2c1	HTR5A ag 32 | MOR-DOR ag-2 inactive | HTR5A ag conf inactive
NCCc1c[nH]c2ccc(F)cc12	none (no result: HTR5A ag, OPRM1-OPRD1 inv, MOR-DOR ag-1, HTR5A inv ctr)
Cc1cccc(CCNCc2cc3cccc(C)c3[nH]c2=O)c1	HTR5A ag 15 | MOR-DOR ag-2 inactive | HTR5A ag conf inactive
CNCCc1c[nH]c2ccc(O)cc12	HTR5A ag 124 (no result: NALP1 yeast inh) | MOR-DOR ag-2 inactive | HTR5A ag conf inactive
COc1ccc(C(C)=O)cc1CC(C(=O)c1ccc(F)cc1)N(C)C (stereo not drawn)	none
CCNc1nc(NC(C)(C)C)nc(SC)n1	none (no result: NALP1 yeast inh)
CCCN(CCC)[C@@H]1CCc2cccc(O)c2C1	HTR5A ag 43 | MOR-DOR ag-2 inactive | HTR5A ag conf 67
CCC1C(c2ccccc2)NC(c2ccccc2)CC1(O)c1ccc(F)cc1 (stereo not drawn)	HTR5A ag 17 | MOR-DOR ag-2 inactive | HTR5A ag conf inactive
C=C(C)[C@@]12OC3(c4ccccc4)O[C@@H]1C1[C@@H]4O[C@]4(CO)[C@@H](O)[C@]4(O)C(=O)C(C)=C[C@H]4[C@@]1(O3)[C@H](C)[C@H]2OC(=O)/C=C/C=C/c1ccccc1 (stereo partly drawn)	HTR5A ag 33 (no result: NALP1 yeast inh) | MOR-DOR ag-2 inactive | HTR5A ag conf inactive
c1ccc(CNCCc2c[nH]c3ccccc23)cc1	none

Bioassay records: PubChem BioAssay, several laboratories
